{"source": "paper PMC4336329", "about": "(PLoS ONE, 2015)", "note": "About 14,000 (4.5%) of roughly 310,000 compounds showed an effect of 50% or more. The effect is printed as a negative number. The sample holds strong results, similar compounds and a random draw of the others, so the mix is not that of the screen."}
{"biological_target": "human ether-à-go-go-related gene (hERG) potassium channel (human, UniProt Q12809)", "sequence (Q12809 whole entry, looked up)": "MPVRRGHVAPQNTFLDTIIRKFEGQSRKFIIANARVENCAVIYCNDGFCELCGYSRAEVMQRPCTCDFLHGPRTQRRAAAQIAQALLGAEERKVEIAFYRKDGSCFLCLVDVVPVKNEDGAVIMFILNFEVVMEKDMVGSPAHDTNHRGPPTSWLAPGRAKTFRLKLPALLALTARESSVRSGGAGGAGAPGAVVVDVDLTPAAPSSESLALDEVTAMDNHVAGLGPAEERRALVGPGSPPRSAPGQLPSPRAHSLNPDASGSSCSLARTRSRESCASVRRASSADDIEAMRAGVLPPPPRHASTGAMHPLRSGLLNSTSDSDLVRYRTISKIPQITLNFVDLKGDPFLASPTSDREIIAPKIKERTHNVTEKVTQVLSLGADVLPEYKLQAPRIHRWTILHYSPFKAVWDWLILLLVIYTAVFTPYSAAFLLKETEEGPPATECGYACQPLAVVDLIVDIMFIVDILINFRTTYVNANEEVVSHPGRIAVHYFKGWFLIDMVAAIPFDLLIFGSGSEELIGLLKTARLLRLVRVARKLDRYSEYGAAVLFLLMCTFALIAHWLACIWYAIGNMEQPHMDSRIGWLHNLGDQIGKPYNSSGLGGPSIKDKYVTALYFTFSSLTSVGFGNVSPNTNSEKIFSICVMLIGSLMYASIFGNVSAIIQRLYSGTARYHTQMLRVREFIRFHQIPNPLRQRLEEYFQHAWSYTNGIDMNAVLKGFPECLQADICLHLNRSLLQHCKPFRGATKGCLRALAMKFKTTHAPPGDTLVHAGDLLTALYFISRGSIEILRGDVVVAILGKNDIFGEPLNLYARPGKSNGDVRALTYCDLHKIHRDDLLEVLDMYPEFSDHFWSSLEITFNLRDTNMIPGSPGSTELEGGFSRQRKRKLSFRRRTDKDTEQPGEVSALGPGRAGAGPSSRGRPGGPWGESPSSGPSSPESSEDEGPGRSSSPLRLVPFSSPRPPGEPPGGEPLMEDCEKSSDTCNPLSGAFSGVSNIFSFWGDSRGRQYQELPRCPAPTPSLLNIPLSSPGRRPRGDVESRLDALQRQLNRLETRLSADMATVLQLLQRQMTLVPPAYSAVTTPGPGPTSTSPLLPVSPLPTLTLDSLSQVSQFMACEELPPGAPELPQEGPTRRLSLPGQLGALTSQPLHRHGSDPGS", "assay": "primary screen, population patch clamp on CHO cells stably expressing hERG; higher = less effect of the substance", "units": {"hERG current change (%, negative = inhibition) at 10uM": "%"}}
{"compound": "COC(=O)C(NS(=O)(=O)c1ccc(NC(C)=O)cc1)C(C)C", "note": "(stereo not drawn);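 note: peak tail current of the secondary pulse compared with the same well before compound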", "hERG current change (%, negative = inhibition) at 10uM": -0.58}
{"compound": "COc1ccccc1C(=O)N/C(N)=N/c1nc2ccccc2o1", "hERG current change (%, negative = inhibition) at 10uM": 1.36}
{"compound": "Cc1nc(N2CCN(Cc3ccc(Cl)cc3)CC2)c2oc3ccccc3c2n1", "hERG current change (%, negative = inhibition) at 10uM": -19.3}
{"compound": "Cc1onc(-c2ccccc2)c1C(=O)Nc1ccc(S(=O)(=O)N2CCOCC2)cc1", "hERG current change (%, negative = inhibition) at 10uM": -29.6}
{"compound": "CSc1snc(SCC(N)=O)c1C#N", "hERG current change (%, negative = inhibition) at 10uM": 20.6}
{"compound": "C=CCNC(=S)NNC(=O)c1ccncc1", "hERG current change (%, negative = inhibition) at 10uM": 1.85}
{"compound": "CCOc1ccc(C(=O)Nc2ccccc2N2CCOCC2)cc1", "hERG current change (%, negative = inhibition) at 10uM": -5.52}
{"compound": "COc1ccc(CCNC(=O)C(=O)NCC2OCCN2S(=O)(=O)c2ccc(Br)cc2)cc1", "note": "(stereo not drawn)", "hERG current change (%, negative = inhibition) at 10uM": -7.02}
{"compound": "Cc1ccc(NC(=O)/C(=C\\c2ccc([N+](=O)[O-])cc2)NC(=O)c2ccccc2)cc1", "hERG current change (%, negative = inhibition) at 10uM": -38.6}
{"compound": "NC(=O)c1ccsc1NC(=O)CCS(=O)(=O)c1ccc(F)cc1", "hERG current change (%, negative = inhibition) at 10uM": -2.69}
{"compound": "CCOc1ccc(/C=N/NC(=O)c2ccc(F)cc2)cc1CN1CC2CC(C1)c1cccc(=O)n1C2", "note": "(stereo not drawn)", "hERG current change (%, negative = inhibition) at 10uM": -53.3}
{"compound": "COc1cc(OC)c(OC)cc1CN1CCCC(C(=O)N2CCCC2)C1.O=C(O)C(=O)O", "note": "(stereo not drawn)", "hERG current change (%, negative = inhibition) at 10uM": 17.4}
{"compound": "CCOC(=O)C1(Cc2cccc(F)c2)CCN(Cc2cnn(CC)c2)CC1", "hERG current change (%, negative = inhibition) at 10uM": -32.2}
{"compound": "C=CCNC(=S)N1CCN(CCN=Cc2c(C)[nH]n(-c3ccc([N+](=O)[O-])cc3)c2=O)CC1", "hERG current change (%, negative = inhibition) at 10uM": -72.1}
{"compound": "Cc1cc(S(=O)(=O)NCC(C)C)ccc1OCC(=O)NCc1ccccn1", "hERG current change (%, negative = inhibition) at 10uM": -22.8}
{"compound": "Cn1nc(C(=O)NCc2cccc(Cl)c2)c2c1-c1ccccc1S(=O)(=O)C2", "hERG current change (%, negative = inhibition) at 10uM": 9.4}
{"compound": "O=C1c2ccccc2NC(c2ccccc2)N1Cc1ccccc1", "note": "(stereo not drawn)", "hERG current change (%, negative = inhibition) at 10uM": -35.2}
{"compound": "CCCc1nc(SCC(=O)c2ccccc2)c2c(=O)n(C)c(=O)n(C)c2n1", "hERG current change (%, negative = inhibition) at 10uM": -23.5}
{"compound": "O=C(O)c1ccc(Cl)c(S(=O)(=O)Nc2ccc(OCc3ccccc3)cc2)c1", "hERG current change (%, negative = inhibition) at 10uM": 7.79}
{"compound": "CCC1Oc2ccc(C)cc2N(CC(=O)NC2CCCCC2)C1=O", "note": "(stereo not drawn)", "hERG current change (%, negative = inhibition) at 10uM": 5.8}
{"compound": "COC(=O)c1ccccc1NC(=S)NC(=O)COc1ccccc1Cl", "hERG current change (%, negative = inhibition) at 10uM": -4.5}
{"compound": "O=C(C[n+]1ccc2ccccc2c1)c1ccc(NC(=O)c2ccccc2)cc1.[Br-]", "hERG current change (%, negative = inhibition) at 10uM": -0.135}
{"compound": "O=C(c1cc2ccccc2oc1=O)N1CCN(CCc2ccccc2)CC1", "hERG current change (%, negative = inhibition) at 10uM": -71.8}
{"compound": "COc1ccc(OC)c2c1cc(C(=O)N[C@@H](C)C(=O)N[C@@H](C(=O)O)c1ccccc1)n2C", "hERG current change (%, negative = inhibition) at 10uM": 19.2}
{"compound": "Cc1cccc(C(=O)N2CC3(C)CC2CC(C)(C)C3)c1", "note": "(stereo not drawn)", "hERG current change (%, negative = inhibition) at 10uM": 0.368}
{"compound": "O=C(COC(=O)c1cnccn1)c1ccc(Br)cc1", "hERG current change (%, negative = inhibition) at 10uM": 0.614}
{"compound": "COC(=O)C(Sc1nc(C)cc(C)c1C#N)c1ccccc1", "note": "(stereo not drawn)", "hERG current change (%, negative = inhibition) at 10uM": -10.6}
{"compound": "OCC1(Cc2cccc(F)c2)CCN(Cc2cccc3nccnc23)CC1", "hERG current change (%, negative = inhibition) at 10uM": -59.8}
{"compound": "O=C(Cc1ccc([N+](=O)[O-])cc1)N1CCc2ccccc2C1", "hERG current change (%, negative = inhibition) at 10uM": -17.7}
{"compound": "CCN(CC(=O)NCc1ccc(F)cc1)C(=O)C(C)Oc1cccc(Cl)c1", "note": "(stereo not drawn)", "hERG current change (%, negative = inhibition) at 10uM": -54.4}
{"compound": "COC(=O)C1CCN(C(=O)Cc2ccc(OC)c(OC)c2)CC1", "hERG current change (%, negative = inhibition) at 10uM": 0.292}
{"compound": "Cc1cccn2c(=O)c3cc(C(=O)NC4CCCCC4C)n(C)c3nc12", "note": "(stereo not drawn)", "hERG current change (%, negative = inhibition) at 10uM": 13.7}
{"compound": "O=C(c1ccc(OC2CCN(Cc3ccccc3OC(F)F)CC2)cc1)N1CCCC1", "hERG current change (%, negative = inhibition) at 10uM": -3.42}
{"compound": "S=c1[nH]nc(-c2ccco2)n1/N=C/C=C/c1ccco1", "hERG current change (%, negative = inhibition) at 10uM": 13.7}
{"compound": "O=C(CSc1n[nH]c(=O)[nH]c1=O)N/N=C/c1ccccc1", "hERG current change (%, negative = inhibition) at 10uM": 8.14}
{"compound": "Cc1ccc(N2CCN(C(=O)c3cccs3)CC2)c(C)c1", "hERG current change (%, negative = inhibition) at 10uM": -10.6}
{"compound": "CCCCCn1c(=O)c(C(=O)c2ccccc2)nc2ccccc21", "hERG current change (%, negative = inhibition) at 10uM": -77.6}
{"compound": "Brc1cccc(CNc2nc3ccccc3n2CCN2CCCCC2)c1", "hERG current change (%, negative = inhibition) at 10uM": -67.8}
{"compound": "COc1ccc(OC)c(CN2CCN(C(=O)Cc3ccccc3)CC2)c1.O=C(O)C(=O)O", "hERG current change (%, negative = inhibition) at 10uM": -4.63}
{"compound": "CC(C)Cn1cnc2c(c(-c3ccccc3)c(-c3ccccc3)n2Cc2ccco2)c1=N", "hERG current change (%, negative = inhibition) at 10uM": -73.3}
{"compound": "CCN(CC(=O)NCc1cccs1)CC(=O)Nc1c(Cl)ccc(C)c1Cl", "hERG current change (%, negative = inhibition) at 10uM": -16.8}
{"compound": "CN(C)c1ccc(CNCCC(Cc2ccccc2)c2ccco2)cc1", "note": "(stereo not drawn)", "hERG current change (%, negative = inhibition) at 10uM": -52.3}
{"compound": "COCCn1nnnc1CN1CCC(C)CC1", "hERG current change (%, negative = inhibition) at 10uM": -2.19}
{"compound": "CCOC(=O)c1ccccc1NC(=O)c1cn(-c2ccc(C)c(C)c2)c(=O)c2ccccc12", "hERG current change (%, negative = inhibition) at 10uM": -2.12}
{"compound": "Cc1onc(-c2ccccc2Cl)c1C(=O)O/N=C(\\N)c1ccc([N+](=O)[O-])o1", "hERG current change (%, negative = inhibition) at 10uM": -43.6}
{"compound": "CC(C)CC(NC(N)=O)C(=O)NCCc1ccc(Cl)cc1Cl", "note": "(stereo not drawn)", "hERG current change (%, negative = inhibition) at 10uM": 3.07}
{"compound": "N#Cc1sc2nc3c(c(-c4ccco4)c2c1N)CCCC3", "hERG current change (%, negative = inhibition) at 10uM": -3.21}
{"compound": "CN(C)c1ccc(/C=N/N(CCO)C2=NS(=O)(=O)c3ccccc32)cc1", "hERG current change (%, negative = inhibition) at 10uM": 21.8}
{"compound": "CCOCCN1CCN(C2c3ccccc3CSc3ccccc32)CC1.O=C(O)C(=O)O", "note": "(stereo not drawn)", "hERG current change (%, negative = inhibition) at 10uM": -30.3}
{"compound": "CCOC(=O)c1oc2ccccc2c1NC(=O)CN1CCN(C)CC1", "hERG current change (%, negative = inhibition) at 10uM": -58.4}
{"compound": "COc1ccccc1OCc1cc(C(=O)N2CCCC(OCc3cccnc3)C2)no1", "note": "(stereo not drawn)", "hERG current change (%, negative = inhibition) at 10uM": -22}
{"compound": "Cc1cccc(NC(=O)/C(=C\\c2cccs2)NC(=O)c2ccccc2)c1", "hERG current change (%, negative = inhibition) at 10uM": -51.7}
{"compound": "Cc1ccc(S(=O)(=O)N2CCCCC2)cc1NC(=O)CSc1ncnc2ccccc12", "hERG current change (%, negative = inhibition) at 10uM": -36.2}
{"compound": "CN(Cc1ccccc1)S(=O)(=O)c1ccc(NS(C)(=O)=O)cc1", "hERG current change (%, negative = inhibition) at 10uM": -55.5}
{"compound": "O=C(O)C(=O)O.c1ccc(OCCN2CCOCC2)cc1", "hERG current change (%, negative = inhibition) at 10uM": 12}
{"compound": "Cc1cc(C)c(NC(=O)COC(=O)c2ccc([N+](=O)[O-])s2)c(C)c1", "hERG current change (%, negative = inhibition) at 10uM": 0.0437}
{"compound": "O=C(NNC(=O)c1ccco1)c1cccc(Br)c1", "hERG current change (%, negative = inhibition) at 10uM": 0.684}
